Glyco luc inh – N-linked glycosylation inhibition. D54 ERlucT glycosylation luciferase reporter, 24 h; percent of 100 nM tunicamycin response. reporter increase, % at 12.5 µM. 360,000 compounds, 0.23% hits;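 active means mean luciferase reporter signal, scaled so untreated is 0 and the glycosylation-blocking control 100, at or above a set limit in every replicate; inconclusive means mean reaches the limit but not every replicate does; inactive means mean below the limit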;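 further: luciferase carries N-glycosylation sites so blocking glycosylation raises the light; 0% = median of neutral control wells and 100% = median of 100 nM tunicamycin wells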
ALR H2O2 inh – human ALR oxidase inhibition via reduced H2O2; P55789; purified ALR, DTT oxidation, H2O2 HRP-luminol luminescence; inhibition, % (no concentration beside the values); 290,000 compounds, 3.8% hits; AID 485317;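 active means mean replicate inhibition above about 79%, with every replicate also reaching it, limit read from the data; inconclusive means only one of the two criteria met; inactive means mean below limit and not every replicate reaching it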
NSD2 HMT inh – NSD2 (human) methyltransferase inhibition. O96028. NSD2 peptide methylation, AlphaScreen, 120 min. inhibition, % at 12.5 µM. 310,000 compounds, 0.54% hits; in the data active means inhibition above about 50%
Casp6 inh – inhibitors of human caspase-6 | purified caspase-6, Z-VEID-R110 cleavage fluorescence | P55212 | 350,000 compounds, 0.53% hits | inhibition, % at 12.5 µM;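 active means mean inhibition across replicates at least about 35%, with every replicate also reaching that limit, limit read from the data; inconclusive means only one of the two criteria met; inactive means neither criterion met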;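 further: 0% = median of neutral control wells and 100% = no fluorescence left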
CDK5 inh – inhibitors of human CDK5/p35 kinase; Q00535+Q15078; Recombinant CDK5/p35, ADP-Glo luminescence, 60 min; inhibition, % at 10 µM; 330,000 compounds, 0.01% hits;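 active means highest replicate inhibition of at least 50% and at least 75% of replicates reaching 50%; inconclusive means only one of the two criteria met; inactive means both criteria failed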;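 further: plate controls were DMSO neutral control for no effect and GW8510 at 10 µM for full effect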
Mot1-301 SUMO – inhibitors of SUMOylation pathway: yeast Mot1-301 growth rescue. 320,000 compounds, 1% hits. S. cerevisiae Mot1-301 growth rescue, ATP luminescence, 38.5C; percent above DMSO median, 100 means doubled. growth rescue, % at 18.8 µM. AID 2716;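 active means every valid replicate shows activation above 250% relative to neutral control wells; inactive means the rest, any valid replicate at or below 250%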;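 further: OY570 slx delta 5 strain wells were the positive control but not used for scaling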
* marks the source's active call; other numbers are inactive results; ? = inconclusive; . = not tested or not shown. Compounds with a hit are over-represented: about 3.9% of the library has one in this group of screens.

SMILES | Glyco luc inh | ALR H2O2 inh | NSD2 HMT inh | Casp6 inh | CDK5 inh | Mot1-301 SUMO
Cc1noc(C)c1S(=O)(=O)N(C)C[C@H]1OCc2ccccc2-c2ccccc2C(=O)N([C@@H](C)CO)C[C@H]1C | . | . | . | 3 | . | .
C[C@@H](O)C#Cc1cnc2c(c1)C(=O)N([C@@H](C)CO)C[C@H](C)[C@@H](CN(C)C(=O)c1ccccc1F)O2 | . | . | . | -1 | . | .
COCCn1c(SCC(=O)Nc2ccc(C(C)=O)cc2)nc2c([nH]c3ccccc32)c1=O | 1 | 98* | -2 | -5 | -1 | 24
O=C(C[C@@H]1C[C@H]2c3cc(NC(=O)CC4CC4)ccc3O[C@H]2[C@H](CO)O1)NCC(F)(F)F | . | . | . | -4 | . | .
Cc1ccc(-c2[nH]c(-c3ccc(C(=O)O)cc3)nc2-c2ccccc2)cc1 | 5 | 99* | 8 | 17 | 3 | 13
O=C1Nc2ccc(Br)cc2C1(O)c1ccccc1 (configuration not stated) | 0 | -5 | 9 | 2 | -1 | -18
CC(C)N(C(=O)Nc1ccc2nsnc2c1)C(C)C | . | -4 | 104* | 100* | . | .
[N-]=[N+]=Nc1ccccc1C[C@@]1(C(=O)NCCN2CCOCC2)N=C(c2ccc(OCCCO)cc2)O[C@@H]1c1ccccc1N=[N+]=[N-] | . | . | . | 2 | . | .
C[C@H](CO)N1C[C@H](C)[C@@H](CN(C)Cc2ccc(Oc3ccccc3)cc2)Oc2c(NC(=O)Nc3ccc(C(F)(F)F)cc3)cccc2C1=O | . | . | . | -1 | . | .
CC(/C=N/n1c(-c2cccnc2)n[nH]c1=S)=C\c1ccco1 | 0 | -3 | 7 | 14 | 0 | 9
CCOc1ccc(Cc2nnc(SCC(=O)Nc3ccccc3)n(N)c2=O)cc1 | -1 | -2 | 0 | -1 | 0 | 10
Cc1ccc(S(=O)(=O)Nc2ccc3c(c2)C(=O)N([C@@H](C)CO)C[C@H](C)[C@@H](CN(C)C(=O)C2CCCCC2)OCCCC[C@H](C)O3)cc1 | . | . | . | 0 | . | .
Oc1cc(Nc2cccnc2)cc2cccnc12 | 1 | 90* | . | 36* | -1 | -15
C[C@@H]1CN([C@@H](C)CO)C(=O)c2cc(NC(=O)c3ccncc3)ccc2O[C@@H](C)CCCCO[C@H]1CN(C)Cc1ccc(C(=O)O)cc1 | . | . | . | -1 | . | .
COc1cc(C=C2C(=O)C=CC2=O)ccc1O | . | . | . | 79* | . | .
CC(=O)c1c(C)[nH]c(C(=O)Nc2cc(S(=O)(=O)N3CCCCC3)ccc2C)c1C | 9 | . | 0 | 0 | -5 | -19
O=C(C[C@H]1CC[C@@H](NC(=O)c2ccccn2)[C@H](CO)O1)NCc1cccc(F)c1 | . | . | . | -1 | . | .
COc1ccccc1CNC(=O)CSC1=NCCS1 | 1 | 99* | -3 | 1 | 0 | -2
COc1ccc(N2C(=O)CSC2c2ccccc2[N+](=O)[O-])cc1 (configuration not stated) | 0 | 99* | 9 | 3 | 0 | -3
O=C(/C=C/c1ccco1)NCC1OCCc2ccccc21 (configuration not stated) | 2 | 98* | 4 | 13 | 0 | 158
O=C1/C(=C/c2ccc(O)cc2)SC(=S)N1CC1CCCO1 (configuration not stated) | 0 | 99* | . | 9 | 1 | 131
C[C@H](CO)N1C[C@H](C)[C@@H](CN(C)S(C)(=O)=O)Oc2ccc(NS(=O)(=O)c3cccs3)cc2CC1=O | . | . | . | -1 | . | .
c1ccc2c(-c3csc(-c4ccncc4)n3)c[nH]c2c1 | -10 | 99* | -3 | 0 | -1 | -10
COc1ccc(NC(=O)N(C)C[C@H]2OCc3cn(nn3)CCCC(=O)N([C@H](C)CO)C[C@H]2C)cc1 | . | . | . | 1 | . | .
CC(C(=O)NC1=NCCS1)(C(F)(F)F)C(F)(F)F | 0 | -2 | -1 | . | 0 | 23
SMILES | Glyco luc inh | ALR H2O2 inh | NSD2 HMT inh | Casp6 inh | CDK5 inh | Mot1-301 SUMO
O=C(CCN1C(=O)/C(=C\C=C\c2ccccc2)SC1=S)Nc1ccc(C(=O)O)cc1 | -1 | -1 | 4 | 49* | 0 | -15
CC1(C)Cc2cccc(OCC(=O)N3CCN(c4ccccc4)CC3)c2O1 | -1 | 14 | -4 | . | 0 | -16
CN1CCc2c(sc3nc(SCC(=O)N4CCOCC4)n(-c4ccc(Cl)cc4)c(=O)c23)C1 | -3 | 98* | -3 | -4 | -1 | -11
O=c1oc2ccccc2cc1-c1ccc(O)cc1O | 1 | 99* | 1 | . | -6 | 2
O=C(NCC[C@H]1CC[C@@H](NS(=O)(=O)c2cccc(F)c2)[C@@H](CO)O1)C1CC1 | . | . | . | -2 | . | .
CNC[C@H]1Oc2ccc(NC(=O)CCCN(C)C)cc2C(=O)N([C@H](C)CO)C[C@@H]1C | . | . | . | -2 | . | .
O=C(OCC(=O)N1N=C(c2ccc(Cl)cc2)CC1c1ccco1)c1ccco1 (configuration not stated) | 1 | -3 | 3 | 0 | 0 | 122
Cc1ccc(-c2cc(C(=O)Nc3c(C)n(C)n(-c4ccccc4)c3=O)[nH]n2)c(O)c1C | -2 | 97* | 2 | -6 | 0 | -21
CC(C)NCC(O)Cn1c2c(c3ccccc31)CCc1c-2cnn1-c1ccccc1 (configuration not stated) | 0 | 89* | 22 | . | 0 | 638
O=C(NCc1ccco1)c1ccc(CS(=O)(=O)c2ccc(Cl)cc2)o1 | . | . | -1 | . | . | .
C[C@@H]1CN([C@@H](C)CO)C(=O)c2cccc(NS(=O)(=O)c3cccs3)c2O[C@H]1CN(C)Cc1ccc(Oc2ccccc2)cc1 | . | . | . | 1 | . | .
O=C(c1cc(F)ccc1F)C1CCCN(C(=O)CCCN2CCCCC2=O)C1 (configuration not stated) | 0 | 3 | -3 | -5 | 0 | -10
CN(C)c1ccc(Nc2nc(N)c([N+](=O)[O-])c(N3CCOCC3)n2)cc1 | -2 | 99* | 23 | -1 | 5 | -25
C[C@H]1CN([C@@H](C)CO)C(=O)c2cccc(NS(=O)(=O)c3ccc(F)cc3)c2O[C@H]1CN(C)S(=O)(=O)c1ccc(F)cc1 | . | . | . | -2 | . | .
CCCC(=O)NC1=C(Cl)C(=O)c2ccccc2C1=O | -3 | . | -1 | 27 | 9 | .
O=C(NC1CCCCC1)N[C@H]1CC[C@H](CCNS(=O)(=O)c2ccccc2)O[C@H]1CO | . | . | . | -8 | . | .
NNC(=O)c1sc(-c2ccc(Cl)cc2)cc1N | 0 | 98* | -3 | 0 | -3 | -15
O=C(c1ccc(Cl)s1)N1CCCC(N2CCN(c3ccc(F)cc3)CC2)C1 (configuration not stated) | 2 | 51 | 8 | 0 | 0 | 140
COc1cccc(NC(=O)CSCc2cc(=O)n3nc(C4CC4)sc3n2)c1 | 2 | 99* | 1 | -2 | 1 | -3
C[C@@H]1CN([C@@H](C)CO)C(=O)c2cccc(NC(=O)C3CCOCC3)c2O[C@@H]1CN(C)Cc1ccc2c(c1)OCO2 | . | . | . | 0 | . | .
Cc1cc(CSC(=N)N)c(CSC(=N)N)cc1C | 4 | 99* | -3 | -1 | 0 | 29
CCN(c1ccc(NC(=O)CCNC(=O)c2ccco2)cc1)C(C)C | 3 | 99* | -1 | 0 | 0 | -4
COc1ccccc1-n1c(-c2ccccc2)c[nH]c1=S | -1 | . | 2 | 3 | 5 | .
COC(=O)c1ccc(OC(=O)CCS(=O)(=O)c2ccc(C)cc2)cc1 | 2 | 96* | 2 | 0 | 1 | 6

Screening data deposited in PubChem BioAssay by Broad Institute.
